Compounds with a hit are over-represented: about 17% of the library has one in this group of screens.
DT40 TDP1 no CPT – qHTS for Inhibitors of human tyrosyl-DNA phosphodiesterase 1 (TDP1): qHTS in cells in absence of CPT; DT40 Tdp1-/- hTDP1 cells, no CPT, ATP luminescence, 48 h; Potency, µM (doses to about 46.2 µM), for inactives: top-dose activity change, negative = growth inhibition, actives largely listed as inhibitors; 420,000 compounds, 15% hits; note: % is set by controls: 0 for no effect and ±100 for the full control effect; nearly all actives have a fitted effect of over 55% in size
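Readout: luminescence from CellTiter-Glo after 30 min in the dark at RT. Cells: DT40 Tdp1-/- with stable hTDP1, 400/well. Exposure: compounds alone, ≥48 hr, 37 °C.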
ATXN2 expr inh – reduces ATXN2 reporter expression in HEK-293 cells; HEK-293 ATXN2-luciferase reporter, luminescence, 24 h; Potency, µM (series often up to 57 µM), without a hit: top-dose activity change, negative = inhibition, hits mostly inhibitors; 360,000 compounds, 0.72% hits; note: % is set by controls: 0 for no effect and ±100 for the full control effect; nearly all actives have a fitted effect of over 55% in size
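qHTS (up to 57 uM final) was run with 24 h compound exposure of reporter cells at 37 °C. Each well was multiplexed: SteadyGlo luminescence measured ATXN2-luciferase expression after a fluorogenic Gly-Phe-AFC viability readout (25 uM final).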
TGFb inhibitor – TGF-b pathway inhibition | HepG2 CAGA-GFP TGF-b/SMAD3 reporter, GFP fluorescence, 18 h; TGF-beta stimulated, 500 pg/mL final | Potency, µM (highest dose often 46.1 µM), for inactives: top-dose activity, negative = inhibition, usual class: inhibitors | 410,000 compounds, 1.2% hits | AID 588855; note: % is set by controls: 0 for no effect and ±100 for the full control effect; nearly all actives have a fitted effect of over 65% in size
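TGF-beta reporter screen: HEPG2 CAGA-GFP, 1% FBS, 500 pg/mL TGF-beta final, 18 h; per-cell GFP summed per well; curves fitted and categorized by class.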
HepG2 viability – kills HepG2 cells in TGF-b inhibitor counter-screen | HepG2 CAGA-GFP viability, ATP luminescence, 18 h | Potency, µM (top dose mostly 46.1 µM), inactives show at the top dose activity change, negative = cytotoxicity, hits mostly cytotoxic | 410,000 compounds, 0.76% hits
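CellTiter-Glo luminescence gave cytotoxicity after 18 hours at 37 degrees C. The cells were HepG2 CAGA-GFP in 1% FBS DMEM, stimulated with 500 pg/mL TGF-beta after compound addition. %Activity was normalised to no-cell wells (complete cell-killing) and DMSO (no toxicity), and curves were fitted and classified.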
S2 tox – reduces viability in counter-screen for ATXN expression inhibitors; Potency, µM (highest dose often 56.7 µM), hits mostly cytotoxic; 400,000 compounds, 0.49% hits; S2 cells (HEK-293 line with an ATXN2-luciferase reporter) viability, CellTiter-Fluor protease fluorescence, 24 h; note: nearly all actives have a fitted effect of over 40% in size
DT40 TDP1 CPT – DT40-hTDP1 cell growth loss with CPT | chicken DT40 Tdp1-/-;hTDP1 cells + 20 nM CPT, ATP luminescence, 48 h | Potency, µM (top dose mostly 46.2 µM), without a hit: at the top dose activity change, negative = growth inhibition, most hits filed as inhibitors | 420,000 compounds, 12% hits; note: % is set by controls: 0 for no effect and ±100 for the full control effect; nearly all actives have a fitted effect of over 55% in size
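Cell growth measured by CellTiter-Glo luminescence after a minimum 48 h, 37 C compound exposure with 20 nM CPT in Tdp1-knockout DT40 cells stably expressing hTDP1, seeded 400/well; qHTS titration format.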
Numbers without * were called inactive; i = inactive; ? = inconclusive; nt = no result given; ! = not active in a repeat; [ ] = dose if it differs, or a comment. Calls come from the whole dose curve; as a rule, active = well fitted curve in the direction sought with a large enough effect; inconclusive = small, poorly fitted or top-dose-only effect, or another doubt; inactive = no such curve, though single readings can be large; an effect the other way counts as inactive or inconclusive. Potency is the fitted concentration of half-maximal effect.

SMILES	DT40 TDP1 no CPT	ATXN2 expr inh	TGFb inhibitor	HepG2 viability	S2 tox	DT40 TDP1 CPT
COc1ccc(C(=O)Nc2ccc3c(c2)N(C)C(=O)c2ccccc2S3)cc1OC	2.59µM*	nt	-32.6%	-17.7%	nt	2.91µM*
COc1cc([C@@H]2c3cc4c(cc3C[C@H]3COC(=O)[C@@H]32)OCO4)cc(OC)c1O	0.0316µM*	nt	-19.6%	4.2%	nt	0.0708µM*
CCN(C(=O)CSc1ncccc1C(=O)Oc1cccc([N+](=O)[O-])c1)c1cccc(C)c1	?	-8.9%	-29.7%	-22.9%	i	-10.1%
COc1cc2c(ccc3c4cc(OC)c(OC)cc4c[n+](C)c23)cc1O	1.16µM*	?	-0.7%	5.6%	i	1.3µM*
CC1=C(C)[N+](=O)C2(O)CCCCC2(C)N1[O-] (configuration not stated)	1.0%	4.3%	?	1.7%	i	1.1%
CC1(C)CC/C(=C/c2ccc(Cl)cc2)C1(O)Cn1cncn1 (configuration not stated)	?	-8.7%[116 µM]	nt	nt	i	?
O=C1CC(c2ccc(F)cc2)c2c(c3ccccc3oc2=O)O1 (configuration not stated)	-5.0%	-11.1%	14.6%	-5.2%	?	-7.8%
CN(C)CCc1c[nH]c2cccc(OP(=O)(O)O)c12	3.2%[92.5 µM]	-5.1%[116 µM]	nt	nt	i	9.9%[92.5 µM]
CC1NCCOC1c1ccccc1 (configuration not stated)	-6.4%	7.4%	nt	nt	i	-0.7%
CC(=O)O[C@@]12CO[C@@H]1C[C@H](O)[C@@]1(C)C(=O)[C@H](O)C3=C(C)[C@@H](OC(=O)[C@H](O)[C@@H](NC(=O)c4ccccc4)c4ccccc4)C[C@@](O)([C@@H](OC(=O)c4ccccc4)C12)C3(C)C (some centres not stated)	0.206µM*	-12.8%	-28.4%	-15.5%	i	0.0326µM*
N#CC(C#N)=Cc1ccc(C=C(C#N)C#N)cc1	4.61µM*	?	?	25.1µM*	?	3.66µM*
CN(C)c1ccc(CCN2CCOCC2)cc1	9.5%	62.3%	?	-4.3%	i	1.7%
C[C@H]1CC2C3CC=C4C[C@@H](O)CC[C@]4(C)C3CC[C@]2(C)[C@H]1O (some centres not stated)	2.6%	-7.0%	11.8%	2.3%	i	-6.1%
CCCCn1c(=O)c(C(=O)NCc2ccccc2)c(O)c2ccccc21	16.4µM*	nt	5.2%	2.5%	?	?
CC1(C)CSC(=NCc2ccccc2)N1	-7.0%	nt	8.91µM*	-32.1%	i	1.5%
O=C(c1cc2ccccn2n1)N1CCC2(CC1)OCCO2	-10.8%	1.7%	-15.3%	3.6%	i	-7.1%
C/C=C(/C)C(=O)OC1CC[C@]2(C)C3CCC4[C@]5(O)CC(O)[C@]6(O)C(CN7CC(C)CCC7[C@]6(C)O)[C@]5(O)C[C@@]42O[C@]13O (some centres not stated)	-6.1%	nt	nt	nt	nt	-2.6%
Cn1cnc(CCN)c1	-14.6%	4.3%	-7.0%	-5.7%	i	5.6%
COC(=O)C1=C(c2cccc(C#N)c2)C[C@@H]2CC[C@H]1N2C(=O)NC1CCCCC1	?	-2.8%	-5.5%	-16.9%	i	?
CC(=O)O[C@H]1C[C@H](O[C@H]2[C@@H](O)C[C@H](O[C@H]3[C@@H](O)C[C@H](OC4CC[C@@]5(C)[C@H](CC[C@@H]6[C@@H]5CC[C@]5(C)[C@@H](C7=CC(=O)OC7)CC[C@]65O)C4)O[C@@H]3C)O[C@@H]2C)O[C@H](C)[C@H]1O[C@@H]1O[C@H](CO)[C@@H](O)[C@H](O)[C@H]1O (some centres not stated)	0.299µM*	nt	nt	nt	nt	0.335µM*
S=C(SSC(=S)N1CCCCC1)N1CCCCC1	0.944µM*	-90.4%	nt	nt	10µM*!	0.75µM*
